Inconclusive results are not listed. Activity calls are given as the source filed them. Calls come from the whole dose curve; as a rule, active = well fitted curve in the direction sought with a large enough effect; inconclusive = small, poorly fitted or top-dose-only effect, or another doubt; inactive = no such curve, though single readings can be large or run the other way.
system: NanoLuc luciferase (engineered Oplophorus gracilirostris luciferase); experiment: Confirmatory Nanoluciferase (NLuc) qHTS assay for identification of artifact compounds.; for activity change, negative = inhibition: % of control where 0% means no effect; details: secreted NLuc in S16 cell medium, luminescence, 5 min; series mostly up to 39 µM; activity change, negative = inhibition: at the top concentration
Description: PI: Alexander Tropsha Ph.D. UNC Eshelman School of Pharmacy University of North Carolina, Chapel Hill, North Carolina Hits from high-throughput screening (HTS) of chemical libraries are often false positives due to their interference with the assay detection technology. In response to this problem, we generated the largest publicly available library of chemical liabilities and developed a free webtool to predict HTS artifacts, both of which are described herein. More specifically, we generated, curated, and integrated HTS datasets for thiol reactivity, redox activity, and luciferase (firefly and nano) activity. Using these curated datasets, we developed and validated several Quantitative Structure-Interference Relationship (QSIR) models to predict nuisance behavior. […] These models were employed for virtual profiling of the National Center for Advancing Translational Science's (NCATS) in-house library, and 256 compounds for each assay were selected for the experimental validation of nuisance behavior. The BA for these external predictions ranged from 58 to 78% for compounds within the applicability domains of the models. […] The models developed in this study, along with aggregation models previously developed by our group (SCAM Detective) were implemented in "Liability Predictor," an online tool which may be used as part of chemical library design or for triaging HTS hits. Both the models and the curated datasets are publicly available at https://liability.mml.unc.edu/.
PROTOCOL TABLE SEQUENCE No. (e.g., 1, 2, 3, etc.); PARAMETER (e.g., Cells, Incubation, Reagent, etc.); VALUE; DESCRIPTION. 1; Reagent; 2 uL; Nanoluciferase media. 2; Compounds and control; 16 nL; Kalypsis pin tool (Wako USA) equipped with a 1536-well pin head. 3; Incubation; 15 min. 4; Reagent; 2 uL; Luciferase enzyme. 5; Incubation; 5 min. 6; Detection; Luminescence, ViewLux microplate reader. NOTES (numbers refer to Sequence numbers above) 1. Medium was collected from the culture flasks of NLuc-expressing S16 cells (80% confluent) prior to cell plating, filtered through a 0.22um filter, and frozen at -20C prior to use. Media was diluted (1:55) and 2 uL was dispensed into all wells of a 1536-well assay plate (solid-bottom white plate; Greiner Bio One, Monroe, NC). 2. A Wako Pin-tool (Wako Automation, Richmond, VA) was used to transfer 16 nL of compounds (consisting of 7-plates in qHTS format, final concentration range 18.3 nM to 114 uM) or control Cilnidipine (final concentration range 623 nM to 80 uM). 3. 15 min. incubation at room temperature protected from light. 4. 2 uL of NLuc substrate (1:100 in Nano-Glo luciferase buffer; Nano-Glo luminescence assay, Promega, Madison, WI) was dispensed for a final assay volume of 4 uL. 5. Plates were centrifuged (121xg, 15 seconds) and incubated for 5 minutes. 6. Samples were read for luminescence on a ViewLux CCD imager (PerkinElmer). Data were normalized to no-enzyme (0% activity) and no-inhibitor (DMSO; 100%) controls and the resulting percent inhibition data were fitted to a 4-parameter Hill equation using NCATS in-house software.
Potency is the fitted concentration of half-maximal effect.

Activity change, negative = inhibition, inactive:
O=C(Nc1ccc2oc(-c3cccnc3)nc2c1)c1cc2ccccc2o1 -7.65% [at 78.4 µM], O=C(OCC#CCSc1nnc(-c2ccc3ccccc3c2)o1)c1ccsc1 -10.1%, COc1ccccc1CNC(=O)c1nn(-c2ccc(C)cc2)c(=O)c2c1c1ccccc1n2C -1.11%, CCCn1c(C)nc2c(N3CCCN(Cc4ccccc4)CC3)nc(C)nc21 -1.03%, COc1ccc(-c2c3c(=O)n(C)c(=O)n(C)c3c3n2-c2ccccc2NC3c2ccccc2OC)cc1 (stereo not given) -3.51%, COc1ccc(NC(=O)c2csnn2)cc1Cl -4.84%, CCOc1ccc(CCNC(=O)c2cnc3c(-c4ccccc4)c(C)nn3c2C)cc1OCC -1.56%, Clc1ccc(CNc2cc(-c3ccc4c(c3)OCO4)ncn2)cc1 -8.75%, CCOC(=O)c1c(S(=O)(=O)N2CCCC(C(=O)NCc3ccc(F)cc3)C2)c(C)n(CC)c1C (stereo not given) -14.8%, CO[C@H]1C[C@H](O[C@H]2[C@H](C)[C@@H](O[C@@H]3O[C@H](C)C[C@H](N(C)C)[C@H]3O)[C@@H](C)C[C@]3(CO3)C(=O)[C@H](C)[C@@H](O)[C@@H](C)[C@@H](C)OC(=O)[C@@H]2C)O[C@@H](C)[C@@H]1O 10.5% [at 19.8 µM], Cc1ccc(NC(=O)Cn2c(=O)n(CCC(=O)NCCc3ccccc3)c(=O)c3ccccc32)cc1 -10.7%, CCOc1ccc(OCC)c(NS(=O)(=O)c2c(C)[nH]c(=O)[nH]c2=O)c1 -2.65%, C[C@@H]1C[C@H]2[C@@H]3CCC4=CC(=O)C=C[C@]4(C)[C@@]3(F)[C@@H](O)C[C@]2(C)[C@@]1(O)C(=O)CO -0.23%, Cc1cc(NC(=O)Nc2cccc(-c3ccncc3)n2)ccc1Cl -2.7%, CC(Sc1oc(-c2cccs2)nc1S(=O)(=O)c1ccccc1)c1ccccc1 (stereo not given) -16.5%, CC(=O)Nc1ccc(Nc2nc3ccc(C)cc3n3nnnc23)cc1 1.1%, Cc1ccc(C)c(N2CCN(C(=O)c3ccc(Nc4nc5ccccc5n5nnnc45)cc3)CC2)c1 -2.99%, O=C(Nc1ccccn1)c1sc2ccc([N+](=O)[O-])cc2c1Cl -4.05%, COc1ccc(NC(=O)CSc2c3c(nc4ccccc24)CCC3)cc1Cl -4.79%, Cc1cccc(-c2noc(-c3ccc(NCc4ccco4)c([N+](=O)[O-])c3)n2)c1 -14.5%, O=C(Nc1cc(-c2ccc(F)c(F)c2)no1)c1ccccc1F -7.28%, COc1ccc(CNC(=O)C(=O)NCC(c2ccco2)S(=O)(=O)c2ccc(C)cc2)cc1 (stereo not given) -3.51%, CN(C)C=O 7.7%, C=C(C)[C@]12C[C@@H](C)[C@@]34OC(Cc5ccccc5)(O[C@@H]1[C@@H]3C=C(COC(=O)Cc1cc(OC)c(O)cc1I)C[C@]1(O)C(=O)C(C)=C[C@@H]41)O2 -8.96%, Cc1ccc(C(=O)Nc2nc(-c3ccccc3)ns2)cc1 -7.23%, CCOC(=O)c1c(S(=O)(=O)NCC(=O)Nc2ccc(F)cc2C)c(C)n(C)c1C -2.68%, C[C@]12C[C@H](O)[C@H]3[C@@H](CCC4=CC(=O)CC[C@@]43C)[C@@H]1CC[C@@H]2C(=O)CO 0.994%, Cc1ccc(-c2nc(=Nc3ccccc3)sn2-c2ccccc2)cc1 -8.48%, COc1cccc(N2CCN(c3c4c(nc5nncn35)CCC4)CC2)c1 -13.7%, CC1CCN(c2ccc(-c3nc(C(C)C)no3)cc2[N+](=O)[O-])CC1 -3.52%, C=C[C@@]1(C)CC(=O)[C@]2(O)[C@@]3(C)[C@@H](O)CCC(C)(C)[C@@H]3[C@H](OC(=O)CCN(C)C)[C@H](OC(C)=O)[C@@]2(C)O1 -11.8% [at 78.4 µM], Brc1ccc2nc(SCCOc3ccccc3)[nH]c2c1 -4.85%, Cc1ccc(N2CC(NC(=O)C(=O)c3c[nH]c4ccccc34)CC2=O)cc1 (stereo not given) -9.92%, CCCN(CCC)CCNC(=O)CN1C(=O)COc2ccc(S(=O)(=O)N3CCC(C)CC3)cc21 -0.175%, COC(=O)c1c(NC(=O)c2nc(SCc3cccc(C)c3)ncc2Cl)sc2c1CCCC2 -4.52%, CCOC(=O)C1CCN(C(=O)Cn2c(=O)oc3cc(S(=O)(=O)N4CCC(C)CC4)ccc32)CC1 -3.85%, CN(C)c1ccc(CNC(=O)c2ccc3c(c2)N(C)C(=O)C2CCCCN32)cc1 (stereo not given) -7.38%, OCC(O)C(O)C(OC1OC(CO)C(O)C(O)C1O)C(O)CO (stereo not given) 4.48%, Cc1cc(C)cc(NC(=O)CSc2oc(-c3cccs3)nc2S(=O)(=O)c2ccccc2)c1 -14.4%

Potency, active:
N#C/C(=C\c1ccc(-c2cc(Cl)ccc2Cl)o1)C(=O)Nc1ccccc1C(=O)O 12.2 µM

Source: PubChem BioAssay AID1845224 (National Center for Advancing Translational Sciences (NCATS), 2023)
